# Assay results published in paper PMC7862700, “An all-to-all approach to the identification of sequence-specific readers for epigenetic DNA modifications on cytosine”.
# Key:
# Assay in all cases: DAPPL (digital affinity profiling via proximity ligation, sequencing); 10 mM Tris-HCl pH 7.5, 50 mM NaCl, 1 mM DTT, 4% glycerol, room temperature, 30 min; GST-TFs on glutathione beads, 16-mer random dsDNA library, 0.1% formaldehyde crosslink after washing; high values mean tight binding
# Conditions in all cases: protein: recombinant; tags: N-terminal GST; dsDNA, one strand shown
# [1] = target: T1, FLI1 (Homo sapiens, UniProt Q01543 1-452)
# T1 sequence: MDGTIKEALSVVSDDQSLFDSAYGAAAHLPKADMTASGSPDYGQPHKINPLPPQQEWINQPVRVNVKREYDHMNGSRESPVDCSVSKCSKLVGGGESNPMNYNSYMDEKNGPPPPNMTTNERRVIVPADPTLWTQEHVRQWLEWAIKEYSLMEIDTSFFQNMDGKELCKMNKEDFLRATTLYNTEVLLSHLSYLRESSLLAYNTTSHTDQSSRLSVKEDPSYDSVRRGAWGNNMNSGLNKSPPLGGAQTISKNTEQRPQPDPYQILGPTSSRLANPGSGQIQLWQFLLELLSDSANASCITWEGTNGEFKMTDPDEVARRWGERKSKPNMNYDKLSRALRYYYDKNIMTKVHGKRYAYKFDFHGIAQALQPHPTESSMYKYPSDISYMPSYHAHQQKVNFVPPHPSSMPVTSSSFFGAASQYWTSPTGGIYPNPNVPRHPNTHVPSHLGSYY
# Summary of the method: (§1)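 Binding signal is each hexamer's read frequency for a factor divided by its frequency in the tag-only sample. The factors were GST-fused human transcription factors from yeast, captured on glutathione beads, DNA-barcoded and pooled with that sample. Pools were incubated with 200 nmole of a random double-stranded 16-mer DNA library in Tris/NaCl/DTT/glycerol buffer at room temperature for 30 min, then washed, crosslinked with 0.1% formaldehyde, proximity-ligated with BsaI/T4 ligase (1 h, 37 °C), PCR-amplified and sequenced on an Illumina NextSeq500.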
# [2] = target: T2, ELK1 (Homo sapiens, UniProt P19419 1-428)
# T2 sequence: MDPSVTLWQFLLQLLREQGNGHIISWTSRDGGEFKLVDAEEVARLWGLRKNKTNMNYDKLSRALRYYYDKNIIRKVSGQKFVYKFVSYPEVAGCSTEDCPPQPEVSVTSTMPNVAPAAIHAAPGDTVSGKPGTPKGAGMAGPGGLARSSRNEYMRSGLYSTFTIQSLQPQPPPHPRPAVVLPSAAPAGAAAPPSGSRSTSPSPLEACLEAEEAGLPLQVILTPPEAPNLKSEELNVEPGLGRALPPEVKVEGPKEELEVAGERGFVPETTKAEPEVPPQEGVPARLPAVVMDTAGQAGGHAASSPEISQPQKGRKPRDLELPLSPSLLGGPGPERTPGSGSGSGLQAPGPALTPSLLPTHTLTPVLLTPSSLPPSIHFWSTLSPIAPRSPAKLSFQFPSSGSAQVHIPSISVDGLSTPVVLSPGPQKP
# Summary of the method: as §1
# [3] = target: T3, GABPA (Homo sapiens, UniProt Q06546 1-454)
# T3 sequence: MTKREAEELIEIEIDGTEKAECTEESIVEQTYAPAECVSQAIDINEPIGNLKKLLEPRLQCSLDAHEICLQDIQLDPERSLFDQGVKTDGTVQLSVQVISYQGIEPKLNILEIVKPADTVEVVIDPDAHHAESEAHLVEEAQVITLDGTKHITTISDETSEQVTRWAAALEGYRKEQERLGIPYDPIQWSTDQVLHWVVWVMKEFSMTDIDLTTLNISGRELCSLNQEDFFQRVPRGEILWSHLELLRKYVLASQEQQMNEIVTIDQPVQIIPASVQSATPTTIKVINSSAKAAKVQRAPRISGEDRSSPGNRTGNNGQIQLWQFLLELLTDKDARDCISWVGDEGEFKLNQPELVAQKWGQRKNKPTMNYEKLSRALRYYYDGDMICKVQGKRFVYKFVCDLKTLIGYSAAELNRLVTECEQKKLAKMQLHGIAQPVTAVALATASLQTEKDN
# Summary of the method: as §1
# [4] = target: T4, ERG (Homo sapiens, UniProt P11308 1-479)
# T4 sequence: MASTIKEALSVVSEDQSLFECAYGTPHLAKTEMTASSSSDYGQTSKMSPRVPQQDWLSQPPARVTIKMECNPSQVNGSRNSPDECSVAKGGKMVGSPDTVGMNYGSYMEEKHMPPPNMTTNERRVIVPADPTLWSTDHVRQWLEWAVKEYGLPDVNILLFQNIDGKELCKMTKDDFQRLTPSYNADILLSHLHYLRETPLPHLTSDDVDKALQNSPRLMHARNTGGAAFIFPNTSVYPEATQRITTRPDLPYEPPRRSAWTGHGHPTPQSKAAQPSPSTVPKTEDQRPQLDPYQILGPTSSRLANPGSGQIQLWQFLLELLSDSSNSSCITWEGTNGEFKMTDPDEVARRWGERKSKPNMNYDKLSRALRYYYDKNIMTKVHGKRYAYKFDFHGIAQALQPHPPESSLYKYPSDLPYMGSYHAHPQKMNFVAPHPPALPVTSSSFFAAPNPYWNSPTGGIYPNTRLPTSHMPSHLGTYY
# Summary of the method: as §1
# [5] = target: ELF1 (Homo sapiens, UniProt P32519 1-619)
# Summary of the method: as §1
# [6] = target: T5, EHF (Homo sapiens, UniProt Q9NZC4 1-300)
# T5 sequence: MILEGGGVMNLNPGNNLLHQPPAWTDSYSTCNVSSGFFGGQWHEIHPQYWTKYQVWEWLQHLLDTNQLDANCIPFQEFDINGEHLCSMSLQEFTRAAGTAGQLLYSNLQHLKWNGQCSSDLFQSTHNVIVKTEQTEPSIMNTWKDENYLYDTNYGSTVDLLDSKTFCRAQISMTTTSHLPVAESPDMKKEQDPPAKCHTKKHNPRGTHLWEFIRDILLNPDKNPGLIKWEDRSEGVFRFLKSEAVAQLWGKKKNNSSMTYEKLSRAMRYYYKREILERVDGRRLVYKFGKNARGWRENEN
# Summary of the method: as §1
# [7] = target: SPI1 (Homo sapiens, UniProt P17947 1-270)
# Summary of the method: as §1
# [8] = target: SPIB (Homo sapiens, UniProt Q01892 1-262)
# Summary of the method: as §1
# [9] = target: T6, ELK3 (Homo sapiens, UniProt P41970 1-407)
# T6 sequence: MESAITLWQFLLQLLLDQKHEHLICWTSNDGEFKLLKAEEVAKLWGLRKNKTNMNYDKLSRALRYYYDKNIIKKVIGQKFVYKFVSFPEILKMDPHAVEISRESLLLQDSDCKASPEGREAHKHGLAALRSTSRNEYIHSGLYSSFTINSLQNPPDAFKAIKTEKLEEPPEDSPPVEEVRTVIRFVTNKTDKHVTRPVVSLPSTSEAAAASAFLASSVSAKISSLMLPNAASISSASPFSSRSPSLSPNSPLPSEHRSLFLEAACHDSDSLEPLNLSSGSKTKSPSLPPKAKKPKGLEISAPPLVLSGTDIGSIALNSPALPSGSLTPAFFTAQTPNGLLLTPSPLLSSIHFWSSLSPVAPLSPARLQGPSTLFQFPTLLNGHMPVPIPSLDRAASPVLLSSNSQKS
# Summary of the method: as §1
# Sequence of ELF1 (P32519 whole entry): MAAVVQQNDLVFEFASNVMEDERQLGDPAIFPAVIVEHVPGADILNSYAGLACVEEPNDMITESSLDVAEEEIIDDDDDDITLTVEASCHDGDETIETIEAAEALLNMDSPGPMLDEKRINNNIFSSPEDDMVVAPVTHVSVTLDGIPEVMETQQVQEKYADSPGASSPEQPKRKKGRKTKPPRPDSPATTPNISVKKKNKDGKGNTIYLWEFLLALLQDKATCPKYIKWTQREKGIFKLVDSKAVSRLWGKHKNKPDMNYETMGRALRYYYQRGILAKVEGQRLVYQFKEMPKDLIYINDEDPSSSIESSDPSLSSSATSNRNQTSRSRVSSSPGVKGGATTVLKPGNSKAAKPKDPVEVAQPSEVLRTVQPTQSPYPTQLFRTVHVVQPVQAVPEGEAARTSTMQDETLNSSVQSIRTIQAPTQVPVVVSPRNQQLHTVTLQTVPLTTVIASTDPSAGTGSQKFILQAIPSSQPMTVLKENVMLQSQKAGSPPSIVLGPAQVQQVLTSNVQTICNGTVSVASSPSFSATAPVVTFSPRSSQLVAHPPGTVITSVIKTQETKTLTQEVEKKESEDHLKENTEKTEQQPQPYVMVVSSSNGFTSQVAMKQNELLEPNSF
# Sequence of SPIB (Q01892 whole entry): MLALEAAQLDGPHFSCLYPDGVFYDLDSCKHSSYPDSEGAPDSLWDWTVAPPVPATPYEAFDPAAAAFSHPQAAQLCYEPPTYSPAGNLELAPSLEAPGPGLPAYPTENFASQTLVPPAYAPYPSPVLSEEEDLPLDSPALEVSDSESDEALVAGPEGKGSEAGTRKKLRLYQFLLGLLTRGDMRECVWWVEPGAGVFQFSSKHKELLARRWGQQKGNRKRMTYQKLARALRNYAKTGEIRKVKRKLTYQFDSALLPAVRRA
Sequence,binding signal [1],binding signal [2],binding signal [3],binding signal [4],binding signal [5],binding signal [6],binding signal [7],binding signal [8],binding signal [9]
CTTCCA,"1.5 fold enrichment (6-mer frequency, TF over GST control)","1.42 fold enrichment (6-mer frequency, TF over GST control)","1.34 fold enrichment (6-mer frequency, TF over GST control)","1.47 fold enrichment (6-mer frequency, TF over GST control)","1.39 fold enrichment (6-mer frequency, TF over GST control)","1.53 fold enrichment (6-mer frequency, TF over GST control)","1.44 fold enrichment (6-mer frequency, TF over GST control)","1.51 fold enrichment (6-mer frequency, TF over GST control)","1.58 fold enrichment (6-mer frequency, TF over GST control)"
TGCTTT,"1.13 fold enrichment (6-mer frequency, TF over GST control)","1.12 fold enrichment (6-mer frequency, TF over GST control)","1.12 fold enrichment (6-mer frequency, TF over GST control)","1.02 fold enrichment (6-mer frequency, TF over GST control)","1.1 fold enrichment (6-mer frequency, TF over GST control)","1.04 fold enrichment (6-mer frequency, TF over GST control)","1.14 fold enrichment (6-mer frequency, TF over GST control)","1.08 fold enrichment (6-mer frequency, TF over GST control)","1.1 fold enrichment (6-mer frequency, TF over GST control)"
AAAGAC,"1.06 fold enrichment (6-mer frequency, TF over GST control)","1.07 fold enrichment (6-mer frequency, TF over GST control)","1.02 fold enrichment (6-mer frequency, TF over GST control)","1.07 fold enrichment (6-mer frequency, TF over GST control)","1 fold enrichment (6-mer frequency, TF over GST control)","1.05 fold enrichment (6-mer frequency, TF over GST control)","1.1 fold enrichment (6-mer frequency, TF over GST control)","1.08 fold enrichment (6-mer frequency, TF over GST control)","1.02 fold enrichment (6-mer frequency, TF over GST control)"
GCTGAT,"1.11 fold enrichment (6-mer frequency, TF over GST control)","1.1 fold enrichment (6-mer frequency, TF over GST control)","1.18 fold enrichment (6-mer frequency, TF over GST control)","1.1 fold enrichment (6-mer frequency, TF over GST control)","1.22 fold enrichment (6-mer frequency, TF over GST control)","1.33 fold enrichment (6-mer frequency, TF over GST control)","1.08 fold enrichment (6-mer frequency, TF over GST control)","1.11 fold enrichment (6-mer frequency, TF over GST control)","1.33 fold enrichment (6-mer frequency, TF over GST control)"
TTGGTA,"1.23 fold enrichment (6-mer frequency, TF over GST control)","1.3 fold enrichment (6-mer frequency, TF over GST control)","1.22 fold enrichment (6-mer frequency, TF over GST control)","1.13 fold enrichment (6-mer frequency, TF over GST control)","1.19 fold enrichment (6-mer frequency, TF over GST control)","1.21 fold enrichment (6-mer frequency, TF over GST control)","1.23 fold enrichment (6-mer frequency, TF over GST control)","1.33 fold enrichment (6-mer frequency, TF over GST control)","1.2 fold enrichment (6-mer frequency, TF over GST control)"
TATTTG,"1.52 fold enrichment (6-mer frequency, TF over GST control)","1.41 fold enrichment (6-mer frequency, TF over GST control)","1.43 fold enrichment (6-mer frequency, TF over GST control)","1.47 fold enrichment (6-mer frequency, TF over GST control)","1.35 fold enrichment (6-mer frequency, TF over GST control)","1.45 fold enrichment (6-mer frequency, TF over GST control)","1.46 fold enrichment (6-mer frequency, TF over GST control)","1.46 fold enrichment (6-mer frequency, TF over GST control)","1.39 fold enrichment (6-mer frequency, TF over GST control)"
TTAACT,"1.18 fold enrichment (6-mer frequency, TF over GST control)","1.14 fold enrichment (6-mer frequency, TF over GST control)","1.15 fold enrichment (6-mer frequency, TF over GST control)","1.17 fold enrichment (6-mer frequency, TF over GST control)","1.27 fold enrichment (6-mer frequency, TF over GST control)","1.1 fold enrichment (6-mer frequency, TF over GST control)","1.23 fold enrichment (6-mer frequency, TF over GST control)","1.21 fold enrichment (6-mer frequency, TF over GST control)","1.19 fold enrichment (6-mer frequency, TF over GST control)"
